Only some compounds are listed: those with a hit (about 7.4% of all), similar ones and a draw of the others.
ELG1 genotox – induces genotoxicity in HEK293T cells with luciferase-tagged ELG1; HEK293T ELG1-luciferase reporter, luminescence, 16 h; Potency, µM (top dose mostly 46 µM), actives largely listed as activators; hit rate 1.3% among 330,000; AID 504466; also: nearly all actives have a fitted effect of over 60% in size
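HEK293T cells expressing luciferase-tagged ELG1 were exposed to compound or DMSO vehicle for 16 hr at 37 °C and 5% CO2. Luciferase activity was then measured with ONE-Glo after 30 min at room temperature.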
FLuc counter – firefly luciferase modulation, counter-screen for miR-21 project | Potency, µM (series often up to 57.5 µM), hits mostly inhibitors | hit rate 6.9% among 360,000 | purified FLuc, Km substrates, luminescence inhibition; also: nearly all actives have a fitted effect of over 55% in size
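Biochemical qHTS of compounds, final roughly 60 µM downward over six points, against 10 nM purified firefly luciferase using Km concentrations of substrates (10 uM D-luciferin, 10 uM ATP) in Tris acetate pH 7.5 buffer; luminescence output.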
SMN2 splice up – increases expression of the SMN2 splice variant | Potency, µM (doses to about 46.1 µM), usual class: activators | HEK293 SMN2-luciferase splicing reporter, luminescence, 30-36 h | hit rate 2.8% among 210,000; also: nearly all actives have a fitted effect of over 55% in size
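HEK293 cells carry an SMN2 […]–luciferase reporter in which exon 7 inclusion puts luciferase in frame. Cells were plated 10-12 h before compound addition, then incubated 30-36 h at 37C. ONE-Glo luminescence was read; sodium butyrate at 4.5 mM final served as control.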
NPC1 prom act – activators of NPC1 promoter. hit rate 2.4% among 320,000. Huh7 NPC1 promoter luciferase reporter, 24 h. Potency, µM (top dose mostly 9.22 µM), most hits filed as activators. AID 485313; also: nearly all actives have a fitted effect of over 60% in size
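Readout is luciferase luminescence, reflecting NPC1 promoter activation in stably transfected Huh7 cells after 24 h compound exposure at 37 °C in reduced-serum medium with 10% FBS.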
Rab9 promoter act – activates the Rab9 promoter | hit rate 2.8% among 320,000 | Potency, µM (series often up to 9.22 µM), most hits filed as activators | Huh7 Rab9 promoter-luciferase reporter, luminescence, 24 h | AID 485297; also: nearly all actives have a fitted effect of over 60% in size
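Using Huh7 cells stably transfected with Rab9 promoter–luciferase, compounds were incubated 24 h at 37 °C, 5% CO2; luciferase luminescence was read 10 min after reagent addition.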
A number is an active result; – = inactive; ? = inconclusive; · = no result shown; [ ] = remark or other dose. Calls follow the shape of the dose curve; as a rule, active = well fitted curve in the direction sought with a large enough effect; inconclusive = small, poorly fitted or top-dose-only effect, or another doubt; inactive = no such curve, though single readings can be large; an effect the other way counts as inactive or inconclusive.

SMILES	ELG1 genotox	FLuc counter	SMN2 splice up	NPC1 prom act	Rab9 promoter act
O=C(O)CCC(=O)NCCC1=c2ccccc2=N/C1=C\c1c(O)n(Cc2ccc(F)cc2)c(=S)[nH]c1=O	–	11µM	·	–	–
C=CCN1C(=O)/C(=C/c2ccc(Br)s2)C(=O)NC1=S	?	?	·	–	–
Cc1ccc(/C=C2/C(=O)NC(=O)N(Cc3ccc(F)cc3)C2=O)o1	–	–	·	–	–
Cc1ccc(Cn2cccc(C(=O)Nc3ccc4c(c3)OCCO4)c2=O)cc1	·	8.5µM	·	·	·
O=C(CSc1ccc(-c2ccco2)nn1)Nc1ccccc1	–	?	–	–	–
COc1ccc(N=Nc2c(O)[nH]c(=S)[nH]c2=O)cc1	?	6µM	18µM	1.6µM	1.8µM
Nc1c2c(nc3sc4c(c13)CCCCC4)CCCC2	–	6µM	11µM	4µM	?
O=c1[nH]c(O)c(/C=C2/C=CC(c3cc(Cl)ccc3Cl)=N2)c(=O)[nH]1	–	6.7µM	·	–	–
COc1ccc(C(=O)Nc2cccc(S(=O)(=O)NCc3ccco3)c2)cc1	–	·	·	·	·
O=C(Nc1ccncc1)c1cccn(Cc2ccccc2)c1=O	–	–	–	–	–
COc1ccccc1N=Cc1c(O)n(C)c(=O)n(C)c1=O	–	7.6µM	–	–	–
O=C(O)[C@@H](Br)[C@H](Br)C(=O)O	·	·	–[9.22 µM]	·	·
O=C(CN1CCCC1)Nc1ccc(NC(=O)Nc2ccccc2)cc1	–	19µM	·	?	?
Cc1ccc(N2C(=O)NC(=O)/C(=C\c3cc(C)n(-c4ccc(C(=O)O)cc4)c3C)C2=O)cc1	–	–	·	–	–
O=C1NC(=O)N(Cc2ccccc2Cl)C(=O)/C1=C/c1cccs1	?	15µM	–	–	–
NC(=O)c1cccc(-c2cccc(OC(=O)NC3CCCCC3)c2)c1	–	?	·	–	–
N=C(N)SCc1ccc(Cl)c2ccccc12 (tested in a mixture with another compound)	·	·	–[9.22 µM]	·	·
Cc1cc(C=C2C(=O)NC(=S)NC2=O)c(C)n1-c1ccc2c(c1)OCO2	–	3.4µM	–	–	–
NS(=O)(=O)c1ccc(N=Nc2c(O)[nH]c(=S)[nH]c2=O)cc1	–	?	·	–	–
Cc1ccc(-n2c(C)cc(/C=C3/C(=O)NC(=O)N(Cc4ccco4)C3=O)c2C)cc1	–	19µM	–	–	–
O=c1[nH]c(=S)[nH]c(O)c1N=Nc1ccc2c(c1)OCCO2	?	0.85µM	·	?	2.5µM
N#CC(c1cccnc1)N1CCOCC1 (stereo not given)	–	–	·	–	–
COc1cc(/C=N/NC(=O)CN2CCCCC2)ccc1OCc1ccccc1	?	12µM	?	–	–
Clc1cccc(/C=N\Nc2nccs2)c1	21µM	13µM	–	?	?
C=C1C/C(=C\C)C(=O)O[C@@H]2CCN3CC=C(COC(=O)[C@@]1(C)O)[C@H]23	·	·	–	·	·
SMILES	ELG1 genotox	FLuc counter	SMN2 splice up	NPC1 prom act	Rab9 promoter act
COc1ccc(-c2nc3ccccc3c(=O)n2-c2nccs2)cc1	–	24µM	–	–	–
Cn1c(O)c(C2=NNC(c3ccc(Cl)cc3)C2)c(=O)n(C)c1=O (stereo not given)	–	9.5µM	·	–	–
CSSC	·	·	–	·	·
Cc1ccc(NC(=O)c2snnc2C)cc1Cl	–	–	–	–	–
Cc1cc(N2CCOCC2)nc2ccc(NC(=O)CCC(=O)N3CCC4(CC3)OCCO4)cc12	–	15.1µM	·	–	–
CO[C@H]1[C@H](O)[C@H](O[C@@H]2[C@H](Oc3cccc4c(O)c5c(=O)oc6ccc(C)c7c(=O)oc(c34)c5c67)O[C@@H](C)[C@H](O)[C@H]2O)O[C@@H](C)[C@@H]1O	·	·	–[9.22 µM]	·	·
[Cl][Pd][Cl].[S-]C1=C2N=CN[C-]2[NH+]=C[N-]1.[S-]c1ncnc2[nH]cnc12	·	·	–[9.22 µM]	·	·
Cc1nn(C(C)(C)C)c(C)c1/C=N/OC(=O)Nc1ccc(Cl)c(Cl)c1	–	0.19µM	·	–	–
O=c1[nH]c(=S)[nH]c(O)c1N=Nc1ccc2c(c1)OCO2	?	4.8µM	–	?	2.8µM
Cc1ccc(Cn2cccc(C(=O)Nc3ccc4c(c3)OCO4)c2=O)cc1	·	–	·	·	·

Screening data: PubChem BioAssay, National Center for Advancing Translational Sciences (NCATS)
